The campaign covered roughly 290,000 compounds. About 11,000 (3.8%) were called active. The list comes from a sample in which actives are over-represented; it also holds similar structures and randomly drawn compounds. Unmarked numbers belong to inactive results.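 The calls were made as follows: active = mean replicate inhibition above about 79%, with every replicate also reaching it (limit read from the data); inconclusive = only one of the two criteria met; inactive = mean below limit and not every replicate reaching it.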
The compounds below were run against FAD-linked sulfhydryl oxidase ALR (Homo sapiens) (UniProt P55789) (assay: inhibitors of human ALR sulfhydryl oxidase, primary screen, biochemical, H2O2 detection, HRP-luminol luminescence, single point (AID 485317)). Conditions: purified ALR, DTT oxidation, hits give high values, concentration not given here.
Sequence of FAD-linked sulfhydryl oxidase ALR (Homo sapiens) (P55789 whole entry, looked up): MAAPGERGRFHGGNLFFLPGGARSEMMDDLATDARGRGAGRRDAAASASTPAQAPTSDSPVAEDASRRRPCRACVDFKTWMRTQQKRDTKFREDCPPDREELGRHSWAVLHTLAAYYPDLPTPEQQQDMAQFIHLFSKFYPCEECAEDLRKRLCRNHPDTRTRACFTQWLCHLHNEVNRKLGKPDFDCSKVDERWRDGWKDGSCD
In the case of CCOC(=O)CSC1=C(C#N)C(c2sccc2C)CC(=O)N1 (stereo not drawn), the inhibition is reported as 2.21%.
CC(Sc1nncn1C)C(=O)NCCC1=CCCCC1 (stereo not drawn) showed an inhibition of -2.34%.
In the case of CC1CC(C)(C)NC(=S)N1CCC(=O)N1CCN(Cc2ccccc2)CC1 (stereo not drawn), the inhibition is reported as -28.3%.
In the case of CN(C(=O)COC(=O)c1ccc(Br)o1)c1c(N)n(Cc2ccccc2)c(=O)[nH]c1=O, the inhibition is reported as -5.35%.
CC(=O)C12CC(C)=C(C)CC1CC1C3CCC4=CC(=O)CCC4(C)C3CCC12C (stereo not drawn) showed an inhibition of -1.17%.
Work on COc1cc(OC)cc(-c2sc3ccc(OC)cc3c2-c2ccc3cc[nH]c3c2)c1 yielded an inhibition of 0.621%.
Work on COc1ccc2nc3n(c(=O)c2c1)-c1cc(C)ccc1C(=O)NC3Cc1ccc(O)cc1 (stereo not drawn) yielded an inhibition of -1.57%.
O=C(CNCCC1=CCCCC1)Nc1ccccc1N1CCCCCC1 was tested, and the inhibition was 19.2%.
Cc1c(NC(=O)C(C)OC(=O)c2c3c(nc4ccccc24)CCC(C)C3)c(=O)n(-c2ccccc2)n1C (stereo not drawn) was tested, and the inhibition was 18%.
For CCN1CCN(Cc2nc3c(c(=O)n(C)c(=O)n3C)n2CC(=O)c2ccccc2)CC1, the inhibition was 98.2% (active).
With Oc1ccccc1N1CCN(C(=S)NCc2ccccc2)CC1 the inhibition was 96.4% (active).
Compound Cn1c(Nc2cccc(Cl)c2)nc2ccccc21 has an inhibition of 10.5%.
For Cc1nc2c(c(C)nn2-c2ccccc2)c(C)c1C, the inhibition was -7.19%.
Compound Oc1ccc2ccccc2c1N=Nc1nccs1 has an inhibition of -13.2%.
With CCN(CCNC(=O)C1=C(C)C(=O)OC12CCC(C)CC2)c1ccccc1 (stereo not drawn) the inhibition was 98.4% (active).
In the case of c1ccc2c(CSCc3nc4ccccc4[nH]3)cccc2c1, the inhibition is reported as 98.7% (active).
Work on CC1CCN(c2c(NCc3ccc(C(=O)NCc4ccccc4)cc3)c(=O)c2=O)CC1 yielded an inhibition of 6.63%.
For CC(=O)Nc1ccc(SC[C@H](Cc2ccccc2)N2CC[C@@H](C)CCC2=O)cc1, the inhibition was 97.9% (active).
With COc1ccccc1C(=O)COC(=O)CSCC(=O)Nc1cc(C)on1 the inhibition was 1.76%.
With CC(=O)O[C@H]1CC[C@@]2(C)[C@@H](CC[C@@H]3[C@@H]2CC[C@]2(C)[C@@H](C(C)(C)O)C[C@@H]32)C1 the inhibition was -2.24%.
Compound COc1ccc(-c2nnc(SCC(=O)Nc3cccnc3Cl)n2C)cc1 has an inhibition of -3.14%.
For C/C=C/c1ccc(OCC(=O)NNC(=O)CN(C)S(=O)(=O)c2ccc(C)cc2)c(OC)c1, the inhibition was -17.6%.
Work on O=C(CSCc1ccccc1)Nc1ccccc1 yielded an inhibition of -3.32%.
For O=C(CSc1ncn[nH]1)N/N=C/c1ccc(F)cc1, the inhibition was -0.231%.
CC(C)n1cnc2c(NCc3ccccc3)cc(N[C@@H](CO)Cc3ccccc3)cc21 showed an inhibition of -30.8%.
CCCCn1c(N)c(N(CC(C)C)C(=O)c2cnc(C)cn2)c(=O)[nH]c1=O showed an inhibition of -2.15%.
In the case of O=C(c1ccc(Cl)nc1)N1CCN(S(=O)(=O)c2ccc3c(c2)OCCO3)CC1, the inhibition is reported as 0.752%.
With COc1ccccc1N(CC(=O)Nc1ccc(C)cc1Cl)S(=O)(=O)c1cccs1 the inhibition was -3.47%.
CCN(CC)c1ccc2cc(C(N)=O)/c(=N\NC(=O)c3ccncc3)oc2c1 gave an inhibition of 8.16%.
With Cc1cccc(NS(=O)(=O)c2ccc(C)c(C(=O)NCc3cccnc3)c2)c1 the inhibition was -5.85%.
In the case of CN(C)c1ccc(NC(=O)CSc2n[nH]c(-c3ccco3)n2)cc1, the inhibition is reported as 98.9% (active).
Compound CCNC(=O)CSc1nc(-c2ccccc2)cs1 has an inhibition of -7.87%.
Cc1noc(C)c1S(=O)(=O)N(C)C[C@H]1Oc2ccc(NC(=O)C3CC3)cc2C(=O)N([C@H](C)CO)C[C@@H]1C was tested, and the inhibition was 2.82%.
For O=C(CCCCO)c1ccc(O)c(Cl)c1, the inhibition was 7.83%.
For Cc1cc(=O)oc2cc(OCC3CC(c4ccccc4Cl)=NO3)ccc12 (stereo not drawn), the inhibition was 97.9% (active).
Compound COc1ccccc1OCc1nc2ccccc2s1 has an inhibition of 2.66%.
Work on Cn1c(N)c(C(=O)COC(=O)c2cccc(S(=O)(=O)N3CCOCC3)c2)c(=O)n(C)c1=O yielded an inhibition of -2.97%.
COc1ccc(-c2n[nH]c(C)c2-c2ccc(OC)c(OC)c2)c(O)c1 showed an inhibition of 25.6%.
With CN(c1ccccc1)S(=O)(=O)c1ccc(C(=O)N2CCN(c3ccccc3Cl)CC2)cc1 the inhibition was -8.17%.
COc1ccc(Cl)cc1NC(=O)CN(C)C(=O)c1cc(-c2cccs2)nn1-c1ccccc1 was tested, and the inhibition was 21.6%.
Work on CC1(C)O[C@@H]2[C@H](O1)[C@@H](CO)O[C@H]2n1c(N2CCCCC2)nc2c(N)ncnc21 yielded an inhibition of 1.47%.
Work on COC(=O)c1ccccc1NC(=O)c1ccccc1NS(C)(=O)=O yielded an inhibition of 4.54%.
COc1ccc(C(=O)CSc2n[nH]c(N)n2)cc1 was tested, and the inhibition was -11%.
CCn1c(CNS(=O)(=O)c2ccc(Cl)cc2)n[nH]c1=S gave an inhibition of 21.4%.
In the case of CCN(C(=O)COC(=O)C1CCN(S(=O)(=O)c2ccc(C)c(C)c2)CC1)C1CCS(=O)(=O)C1 (stereo not drawn), the inhibition is reported as -10.6%.
C=C(C)CNC(=S)/N=c1\scc(C)n1CC gave an inhibition of 18%.
In the case of CCN1C(=O)c2cccc3c(N)ccc1c23, the inhibition is reported as 99.2% (active).
With CN(C)S(=O)(=O)c1cccc(-c2nn(-c3ccccc3)cc2/C=C2\SC(=S)N(CC(=O)O)C2=O)c1 the inhibition was 95.8% (active).
Work on CC(=O)C(CC(=O)N1CCCC1)C(=O)Nc1ccc(Cl)cc1 (stereo not drawn) yielded an inhibition of 23.9%.
In the case of Cc1cc(/C=C2\SC(=O)N(C)C2=O)c(C)n1-c1cccc(C(=O)O)c1, the inhibition is reported as 81.6% (active).
For CCN(CC(=O)Nc1ccc(OC)cc1)C(=O)CSCc1ccc(C)cc1, the inhibition was -1.67%.
With Cc1nc2c(-c3ccc(F)cc3)c(C)nn2c(C)c1CCC(=O)N1CCN(c2ccccn2)CC1 the inhibition was -13.5%.
In the case of Cc1ccc(S(=O)(=O)CC(=O)Nc2nnc(C)s2)cc1, the inhibition is reported as -1.7%.
With CCCCCCSc1ccc(-c2nc3ccc(Cl)cn3c2NCc2ccccc2)cc1 the inhibition was -0.616%.
For CN(CC(=O)NCCc1ccc(S(N)(=O)=O)cc1)CC(=O)Nc1ccc(F)c(F)c1F, the inhibition was -4.6%.
For Cc1ccc(C2SCC(=O)N2c2ccccc2)cc1 (stereo not drawn), the inhibition was 98.3% (active).
In the case of CCOC(=O)c1sc2nc(C)[nH]c(=O)c2c1C, the inhibition is reported as -7.28%.
COC(=O)c1c(NC(=O)CCCC(=O)O)sc2c1CCCCC2 gave an inhibition of -5.42%.
